In the library only some 1.3% were active in any assay of this set; here they are far more common.
AGP1-GFP MLPCN: modulators of AGP1-GFP expression in yeast TOR pathway, primary screen, cell-based, multiplex flow cytometry, S. cerevisiae, MLPCN library; GFP response vs DMSO, % at 10 µM; 3 h; GFP as percent of DMSO wells; 0.02% of 320,000 active; AID 2066, 2009;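 active means GFP response relative to DMSO above a set limit, near screen average plus 3 SD, cut at about 150% in these data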;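 further: median GFP channel fluorescence of the gated AGP1 strain per well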
CIT2-GFP yeast: modulators of CIT2-GFP expression in yeast, primary screen, S. cerevisiae, GFP fusion, multiplex flow cytometry, MLPCN library. S. cerevisiae CIT2-GFP strain, 3 h; 100 means same as DMSO wells. GFP response vs DMSO, % at 10 µM. 0.065% of 320,000 active;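 active means GFP response relative to DMSO above a set limit, near the screen mean plus 3 SD, cut at about 150% in these data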;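 further: ratio of well median GFP fluorescence to mean of DMSO wells on the plate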
RPL19A TOR yeast: RPL19A-GFP expression modulators in yeast, primary screen, cell-based, S. cerevisiae, multiplex flow cytometry, MLPCN; S. cerevisiae RPL19A-GFP strain, 3 h; hits give low values; percent response vs DMSO, % at 10 µM; 0.3% of 330,000 active;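 active means percent response vs DMSO below 50%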;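 further: median channel GFP fluorescence of the barcoded RPL19A-GFP strain; ratio of sample median GFP to plate DMSO average so 100% = DMSO; lower means less RPL19A-GFP as with rapamycin TOR inhibition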
MEP2 TOR yeast: modulators of MEP2-GFP levels in yeast, primary screen, S. cerevisiae, multiplex flow cytometry, MLPCN library; S. cerevisiae MEP2-GFP strain, 3 h; 100% = DMSO control level; AID 2016, 2009; 0.51% of 330,000 active; GFP response vs DMSO, % at 10 µM;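 active means GFP response versus DMSO above a set limit, roughly screen mean plus 3 SD, cut at about 180% in these data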;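 further: median GFP fluorescence of the barcode-gated MEP2-GFP cells per well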
Efflux pump inh: inhibitors of Candida efflux pumps in yeast, primary screen, S. cerevisiae, Nile Red, multiplex; S. cerevisiae Candida pump triplex; 0.44% of 330,000 active; inhibition, % at 10 µM; AID 485275, 2010;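 active means plate passing quality check with inhibition over a set limit, or well fluorescence over plate mean plus 4 SD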;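 further: Nile Red retained in pooled yeast measured as flow cytometry median fluorescence; 0% = buffer negative control and 100% = Enniatin B positive control; higher means more Nile Red kept so more efflux inhibition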
LAP4 TOR yeast: modulators of LAP4-GFP expression in yeast, primary screen, S. cerevisiae, multiplex flow cytometry, MLPCN library. 3 h; median GFP as percent of DMSO wells. GFP response vs DMSO, % at 10 µM. 0.34% of 320,000 active;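 active means GFP response vs DMSO above a set limit, about the screen mean plus 3 SD, cut at about 150% in these data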
s288c autofluor: compound autofluorescence in yeast s288c, dose response, artefact control for yeast TOR pathway GFP screen, s288c strain; shares compounds with LAP4 TOR yeast; S. cerevisiae s288c, 520 nm autofluorescence, flow cytometry, 3 h; hits give high values; zero means same as solvent-only cells; fluorescence change (kMESF span) at 33 µM; 610 tested, under 10 active;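 active means fluorescence span over the dose series, or activity score, above about 33, limit read from the data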
Yeast cmpd fluor: counter-screen for efflux pump inhibitors: compound fluorescence; 4% of 1,700 active; shares compounds with Efflux pump inh; S. cerevisiae AD/pABC3, flow cytometry; fluorescence ratio to DMSO, % at 10 µM;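 active means fluorescence ratio to DMSO above its plate's cutoff, the plate mean ratio plus 5 SD, cut at about 210% in these data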;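 further: unstained yeast with no Nile Red so the signal is compound autofluorescence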
Mdr1 pump inh: inhibitors of Candida albicans Mdr1 efflux, confirmation, flow cytometry, singleplex, Cherry Pick1 set | inhibition, % at 10 µM | shares compounds with Efflux pump inh | S. cerevisiae AD/CaMDR1, Nile Red efflux | 1% of 1,700 active; in the data active means inhibition above about 26%;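 further: 0% = DMSO vehicle and 100% = reference inhibitor; higher means more Nile Red retained so more efflux inhibition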
Cdr2 pump inh: inhibitors of Candida albicans Cdr2 efflux pump, confirmation, S. cerevisiae AD/CaCDR2, flow cytometry, cherry pick 1, singleplex | shares compounds with Efflux pump inh | AID 588520, 2011 | 4% of 1,700 active | Nile Red retention | Nile Red retention ratio vs DMSO, % at 10 µM; in the data active means Nile Red retention ratio vs DMSO above about 190%;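 further: higher ratio means more blocking of Cdr2 efflux of the dye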
Cdr1 pump inh: inhibitors of Candida albicans Cdr1 efflux pump, confirmation, S. cerevisiae AD/CaCDR1, flow cytometry, cherry pick 1, singleplex; shares compounds with Efflux pump inh; Nile Red efflux; inhibition, % at 10 µM; 1% of 1,700 active;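 active means inhibition above the screen-wide mean plus twice its standard deviation, cut at about 32% in these data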
Starred values were filed as active, the others as inactive; . = no result given.

SMILES	AGP1-GFP MLPCN	CIT2-GFP yeast	RPL19A TOR yeast	MEP2 TOR yeast	Efflux pump inh	LAP4 TOR yeast	Yeast cmpd fluor	Mdr1 pump inh	Cdr2 pump inh	Cdr1 pump inh	others
O=C(CCCOc1ccccc1)Nc1ccccc1C(F)(F)F	101.9	98.8	101.3	91.3	10.2*	100.1	100.3	-0.1	105.1	0.0
Cc1ccnc(N2C(=O)c3cccc4c([N+](=O)[O-])ccc(c34)C2=O)c1	74.9	181.1*	111.3	312.3*	0.9*	231.9*	215.7	0.7	128.8	0.8	s288c autofluor=6.15
NC(=O)c1ccc(NC(=O)C#Cc2ccccc2)cc1	105.0	107.1	104.4	102.2	-0.1	99.9	.	.	.	.
Cc1ccc(C)c(S(=O)(=O)N2CCN(C(=O)c3cncc(Br)c3)CC2)c1	101.8	100.7	101.7	100.7	0.1	98.8	.	.	.	.
Cc1c(NC2=C(Cl)C(=O)N(c3ccccc3Cl)C2=O)c(=O)n(-c2ccccc2)n1C	105.1	106.8	102.9	100.8	0.0	90.5	.	.	.	.	s288c autofluor=0.1
CN(C)c1ccc(N2C(=NC(=O)CCc3ccccc3)SC3CS(=O)(=O)CC32)cc1 (stereo not given)	101.3	97.7	99.2	98.3	1.0*	96.4	121.2	0.9	99.3	0.1
CCCCn1nc(C(=O)Nc2cc(S(=O)(=O)N(C)C)ccc2C)c2ccccc2c1=O	102.9	106.2	99.6	99.2	-0.1	93.5	.	.	.	.
CN1CCN(NC(=O)Nc2ccc([N+](=O)[O-])cc2)CC1	98.8	96.5	100.3	104.1	0.2	103.5	.	.	.	.
O=C(Cc1cccs1)N1CCN=C1SCc1ccccc1Cl	98.5	103.8	105.6	121.8	1.0*	104.1	93.5	-0.3	102.9	10.3
Cc1ccc(NC(=O)c2cccc(S(=O)(=O)N(C)c3ccccc3)c2)cc1S(=O)(=O)N1CCOCC1	96.1	101.9	97.2	98.7	8.0*	94.3	106.7	-0.1	103.6	0.1
O=C(O)c1nccnc1C(=O)N1CCN(c2ccccc2)CC1	104.2	96.7	98.3	100.2	1.9*	97.6	106.7	-0.2	99.3	2.0
CSCC(C)N1CCC(n2nccc2NC(=O)CCOc2ccccc2)CC1 (stereo not given)	106.2	111.0	108.9	103.5	-0.4	98.9	.	.	.	.
CC(C)(C)c1ccc(C(=O)NCC(=O)OCCN2C(=O)c3ccccc3C2=O)cc1	104.7	100.5	99.5	105.0	-0.2	100.5	.	.	.	.
CC(C)(C)c1ccc(OCCOc2ccc(C(C)(C)C)cc2NC=O)c(NC=O)c1	92.2	88.5	86.9	85.6	0.6*	97.2	108.3	-0.1	107.8	0.1
O=C(Cc1ccc(Br)cc1)NC1CCCCC1	107.3	.	108.8	102.0	-0.2	103.2	.	.	.	.
c1ccc(CN2CCOCC2)cc1	112.0	101.3	104.0	100.8	-0.1	101.1	.	.	.	.
N#Cc1ccc(CSc2ccc(S(=O)(=O)N3CCCC3)cn2)cc1	92.2	85.1	90.0	93.3	0.2	93.4	.	.	.	.
CSc1ccccc1OC1CCN(Cc2ccccc2)CC1	91.3	98.7	94.3	107.8	5.8*	84.4	101.7	-0.2	100.7	0.0
CC(=O)c1cccc(NC(=O)CCn2c(=S)oc3ccccc32)c1	101.0	94.9	95.2	94.1	0.1	94.1	.	.	.	.
Cc1cc(O)c(N)c(C)c1Cl	102.8	102.2	96.5	99.6	0.8*	94.1	110.0	0.0	91.9	0.0
CC(C)CC(NC(=O)C1CCC(=O)N1)C(=O)NC(CC(C)C)C(=O)N1CCCC1C(N)=O (stereo not given)	104.4	102.9	103.5	107.4	-0.1	96.0	.	.	.	.
O=C(O)Cc1c[nH]c2ccc(O)cc12	97.8	105.2	102.8	104.7	0.1	113.1	.	.	.	.
N#C/C(=C\c1ccccn1)c1nc2ccccc2s1	166.2*	.	165.7	752.5*	1.6*	634.2*	159.6	0.2	247.2*	0.6	s288c autofluor=32.9*
O=C(CSc1nc2nc3c(cc2c(=O)n1-c1ccccc1)CCCC3)Nc1cccc2ccccc12	92.0	87.1	97.8	112.5	1.1*	106.5	95.3	-0.1	141.6	-0.1
O=C(Oc1ccc2c(=O)c(Oc3ccc4ccccc4c3)coc2c1)c1cncc(Br)c1	101.3	96.2	105.2	104.9	1.2*	109.5	103.0	0.2	112.2	0.4
SMILES	AGP1-GFP MLPCN	CIT2-GFP yeast	RPL19A TOR yeast	MEP2 TOR yeast	Efflux pump inh	LAP4 TOR yeast	Yeast cmpd fluor	Mdr1 pump inh	Cdr2 pump inh	Cdr1 pump inh	others
CCN1c2ccccc2N(C)C1(C)c1ccccc1 (stereo not given)	95.1	101.6	97.5	102.9	-0.2	102.3	.	.	.	.
COC(=O)CN1C(=S)N(c2ccc(Cl)cc2)C(=O)C1CC(=O)Nc1ccc(Cl)cc1 (stereo not given)	97.3	77.8	93.2	92.4	0.5*	91.7	93.5	-0.1	107.2	-0.1
COCCNC(=O)CCc1nnc2ccc(N3CCC(C)CC3)nn12	102.9	116.3	106.9	105.6	-0.1	96.4	.	.	.	.
COc1ccc(C(=O)NC(=S)Nc2ccc3[nH]c(=O)[nH]c3c2)c(OC)c1	104.4	106.3	105.7	107.9	0.1	96.8	107.9	-0.1	106.0	0.2
O=C(Nc1ccccc1-c1nnc(SCc2ccc(Cl)cc2)o1)c1ccccc1	99.5	104.4	98.7	102.3	0.5*	90.9	99.8	0.1	118.4	0.4
CCOC(=O)c1sc2nc3c(SCC(=O)O)cc(C(=O)c4ccccc4O)cn3c(=O)c2c1C	99.8	102.0	98.0	93.8	1.5*	97.7	100.2	-0.1	101.5	-0.3
